Only some compounds are listed: those with a hit (about 3.9% of all), similar ones and a draw of the others.
HTT prom inh = HTT promoter inhibition; HEK293 HTT promoter firefly luciferase reporter, 24 h; Potency, µM (series often up to 57.5 µM), for the others: at the highest dose activity change, negative = inhibition, most hits filed as inhibitors; 0.93% of 48,000 active; also: potency is read from the fitted curve at half-maximal effect; nearly all actives have a fitted effect of over 50% in size
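Firefly luciferase readout (Dual-Glo, 10 min RT) after 24 h, 37 °C compound exposure (final up to 57.5 uM) of HEK293 reporter cells cultured 24 h beforehand; PTC124 at 50 uM final as control inhibitor; activity scaled vehicle 0%, zero RLU -100%.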
p53null 32C kill = p53 null cell cytotoxicity, permissive temperature. AID 903. H1299-neo p53 null cells, ATP luminescence, 24 h, 32C. Potency, µM (titrated, usually from 46.1 µM), without a hit: at the top dose activity change, negative = cytotoxicity, actives largely listed as cytotoxic. 0.62% of 55,000 active;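 also: potency is read from the fitted curve at half-maximal effect; 0% = DMSO only and -100% = full killing by 100 µM tamoxifen; nearly all actives have a fitted effect of over 55% in size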
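ATP-content luminescence in p53-null H1299-neo cells after 24 h compound exposure (up to 46 uM) at 32C permissive temperature; 0% and 100% killing set by DMSO and 100 uM tamoxifen; Hill-equation AC50.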
HTT-AS promoter = HTT-AS promoter activation; HEK293 HTT-AS promoter firefly luciferase reporter, 24 h; response scale: percent change from vehicle, -100% = no light; Potency, µM (highest dose often 57.5 µM), for the others: at the top dose activity change, positive = activation, most hits filed as activators; 0.24% of 48,000 active; also: potency is read from the fitted curve at half-maximal effect; nearly all actives have a fitted effect of over 55% in size
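HEK293 luciferase promoter-reporter cells (2,500/well) plated 24 h, then compounds added at up to 57.5 uM final for 24 h at 37 °C. Firefly luminescence by Dual-Glo, normalized to vehicle (0%) and zero RLU (-100%).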
DRV1 agonist = GPR32 (DRV1) agonism, beta-arrestin recruitment. CHO-K1 GPR32 beta-arrestin PathHunter luminescence, 90 min; zero percent set by DMSO-only wells. activation, % at 76.9 µM. 2.5% of 48,000 active. AID 1346428;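 active = activation of at least 60% and not above a set upper limit, about 1 call in 100 departs from these limits; inconclusive = activation of 40% to 60%, or above that upper limit; inactive = activation under 40%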; also: 0% is about no effect
Target sequence (O75388 whole entry, looked up): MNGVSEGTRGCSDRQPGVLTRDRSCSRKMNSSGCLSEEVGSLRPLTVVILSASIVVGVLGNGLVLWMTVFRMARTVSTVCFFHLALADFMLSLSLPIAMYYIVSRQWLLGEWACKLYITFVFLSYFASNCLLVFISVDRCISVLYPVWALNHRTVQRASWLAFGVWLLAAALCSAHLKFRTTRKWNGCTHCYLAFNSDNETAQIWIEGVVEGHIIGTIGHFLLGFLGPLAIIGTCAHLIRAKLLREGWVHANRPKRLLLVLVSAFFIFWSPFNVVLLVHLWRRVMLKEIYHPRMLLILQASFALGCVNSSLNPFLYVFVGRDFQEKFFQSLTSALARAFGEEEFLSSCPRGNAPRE
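CHO-K1 cells stably expressing ProLink-tagged GPR32 and Enzyme Activator-tagged beta-arrestin were seeded at 2,500 cells/well overnight, exposed to compounds for 90 min at 37 °C, then read by beta-Gal complementation chemiluminescence after 1 h detection reagent.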
p53null 39C tox = kills p53 null cells at the nonpermissive temperature; AID 904; Potency, µM (titrated, usually from 46.1 µM), for inactives: at the top dose activity, negative = cell killing, most hits filed as cytotoxic; 0.97% of 55,000 active; H1299 p53-null (neo) cells, 39C, ATPlite viability, 24 h;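 also: potency is read from the fitted curve at half-maximal effect; 0% = DMSO only and -100% = full killing by 100 µM tamoxifen; nearly all actives have a fitted effect of over 50% in size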
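H1299 lung cancer cells, p53-null (H1299-neo) or expressing p53 A138V (H1299-p53A138V), were plated overnight at 37C, then exposed to compounds at up to 46 uM for 24 hr at 39C. Viability was read by ATP-based luminescence.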
* marks the source's active call; other numbers are inactive results; ? = inconclusive; / = no result shown; ! = a repeat was not active; [ ] = another dose, or the depositor's remark. Unless noted, calls follow the shape of the dose curve; as a rule, active = well fitted curve in the direction sought with a large enough effect; inconclusive = small, poorly fitted or top-dose-only effect, or another doubt; inactive = no such curve, though single readings can be large; an effect the other way counts as inactive or inconclusive.

SMILES	HTT prom inh	p53null 32C kill	HTT-AS promoter	DRV1 agonist	p53null 39C tox
COc1ccccc1-c1cc(C(=O)Nc2c(C)nn(Cc3ccc(Cl)cc3)c2C)no1	/	23%	/	72*	?
CC(=O)c1cccc(NS(=O)(=O)c2ccc3c(c2)NC(=O)CC(=O)N3)c1	-13%	-7%	-6%	0	13%
O=C(Nc1ccccc1C(F)(F)F)C1CCN(c2nnc(-n3cccc3)s2)CC1	-19%	-5%	-7%	-7	-13%
Cc1cc(NC(=O)c2cc(Cl)ccc2Cl)ccc1-c1cc2ccccc2oc1=O	10µM*	4%	-34%	-7	-14%
Cc1ccccc1CCNC(=O)c1ccc2c(c1)nc1n2CCCCC1	?	2µM*	-55%	-4	1.3µM*
CCCCCCCC(=O)[O-].CCCCCCCC(=O)[O-].[Zn+2]	6%	/	-1%	35	/
CCCCCCCC/C=C\CCCCCCCC(=O)NCCc1ccc(O)c(O)c1	/	/	/	-8	/
CCN1CCc2nc3sc(C(=O)Nc4cccc(Cl)c4C)c(N)c3cc2C1	-29%	-4%	-32%	121*	?
O=C(c1ccco1)N1CCNCC1	-3%	/	-2%	-53	/
Cc1ccc(N(CC(O)Cn2c3ccccc3c3ccccc32)S(=O)(=O)c2ccc(F)cc2)cc1 (configuration not stated)	?	61%	-55%	-7	11µM*
COc1ccc(OC)c(NC(=O)Nc2cccc(OCc3cc(=O)n4cc(C)ccc4n3)c2)c1	41%	10µM*	?	-8	?
O=C(COc1ccccc1)NCCc1csc(-c2ccc(Cl)cc2)n1	?	-8%	-15%	95*	?
COc1cc(-c2nc3cnccn3c2Nc2ccc(C(C)C)cc2)ccc1O	?	?	-43%	29	16µM*
COC(=O)N/N=C/c1c(C)nn(-c2cccc(Cl)c2)c1Cl	/	6%	/	/	/
Cc1ccc(-c2cc(C(=O)N3CCN(c4ccccc4)CC3)c3ccccc3n2)cc1C	15%	13µM*	24%	-27	?
CC1=C(CC(=O)O)c2cc(F)ccc2C1=Cc1ccc(S(C)=O)cc1 (configuration not stated)	?	/	-54%	/	/
Cc1nc(-c2ccc(S(=O)(=O)Nc3cc(Cl)ccc3C)cc2)co1	-26%	13%	-21%	82*	30%
COc1cccc(CN2CCc3nc(Nc4ccc5c(c4)OCCO5)ncc3C2)c1OC	?	-6%	-8%	86*	-2%
CCCc1cc(=O)[nH]c(Nc2cc(Cl)cc(Cl)c2)n1	/	29%	/	99*	?
COc1ccc(CSc2nc3ccncc3n2Cc2nc(-c3ccc(OC)c(OC)c3)oc2C)cc1	9%	13µM*	13%	-15	?
CC(C)c1ccc(Nc2c(-c3ccccn3)nc3ccccn23)cc1	25µM*	59%	-67%	-84	?
CC(C)c1cc(C(C)C)c(CC(=O)NS(=O)(=O)Oc2c(C(C)C)cccc2C(C)C)c(C(C)C)c1	?	/	-10%	/	/
NCc1c[nH]c(=S)n1[C@H]1CCc2c(F)cc(F)cc2C1	-9%	/	-22%	/	/
Cn1c(=O)c2sccc2n2c(CCCC(=O)Nc3ccc(Oc4ccc(Cl)cc4)cc3)nnc12	40µM*	-28%	-27%	-4	?
CC(C)=CCCC(C)=CCCC(C)=CCSc1ccccc1C(=O)O	?	/	-30%	/	/
CC(C)(C)c1ccc(C(=O)NNc2ncnc3c2cnn3-c2ccc(Cl)cc2)cc1	?	-5%	-33%	26	-5%
CC(=CC(=O)Nc1ccccc1C(=O)O)c1ccc2ccccc2c1	9%	/	0%	/	/
Fc1ccc(-n2ncc3c(Nc4ccc5c(c4)OCCO5)ncnc32)cc1	2%	-9%	?	92*	6%

Screening data: PubChem, National Center for Advancing Translational Sciences (NCATS)
